In experiment [1] the test system is Tyrosine-protein kinase ABL1 (Homo sapiens), P00519 [T315I]. The note with it: at 1 µM.
In experiment [2] the test system is Tyrosine-protein kinase ABL1 (Homo sapiens), P00519 [Y253F]. The following applies: at 0.1 µM.
Experiment [3] shares this test system. The note with it: at 1 µM.
The target of experiment [4] is Tyrosine-protein kinase ABL1 (Homo sapiens) (UniProt P00519). The note with it: at 0.1 µM.
The target is the same in experiment [5]. The note with it: at 1 µM.
The target in experiment [6] is ALK tyrosine kinase receptor (Homo sapiens) (UniProt Q9UM73). The following applies: at 0.1 µM.
For experiment [7] the target is unchanged. The following applies: at 1 µM.
Experiment [8] concerns the target Tyrosine-protein kinase ABL2 (Homo sapiens) (UniProt P42684). The following applies: at 0.1 µM.
The target is the same in experiment [9]. The following applies: at 1 µM.
The target of experiment [10] is Tyrosine-protein kinase receptor UFO (Homo sapiens) (UniProt P30530). The note with it: at 0.1 µM.
Experiment [11] has the same target. The following applies: at 1 µM.
In experiment [12] the target is Tyrosine-protein kinase Blk (Homo sapiens) (UniProt P51451). The note with it: at 0.1 µM.
Experiment [13] shares this target. The note with it: at 1 µM.
For experiment [14], the target named is T1, Cytoplasmic tyrosine-protein kinase BMX (Homo sapiens) (UniProt P51813).
T1 sequence (whole entry): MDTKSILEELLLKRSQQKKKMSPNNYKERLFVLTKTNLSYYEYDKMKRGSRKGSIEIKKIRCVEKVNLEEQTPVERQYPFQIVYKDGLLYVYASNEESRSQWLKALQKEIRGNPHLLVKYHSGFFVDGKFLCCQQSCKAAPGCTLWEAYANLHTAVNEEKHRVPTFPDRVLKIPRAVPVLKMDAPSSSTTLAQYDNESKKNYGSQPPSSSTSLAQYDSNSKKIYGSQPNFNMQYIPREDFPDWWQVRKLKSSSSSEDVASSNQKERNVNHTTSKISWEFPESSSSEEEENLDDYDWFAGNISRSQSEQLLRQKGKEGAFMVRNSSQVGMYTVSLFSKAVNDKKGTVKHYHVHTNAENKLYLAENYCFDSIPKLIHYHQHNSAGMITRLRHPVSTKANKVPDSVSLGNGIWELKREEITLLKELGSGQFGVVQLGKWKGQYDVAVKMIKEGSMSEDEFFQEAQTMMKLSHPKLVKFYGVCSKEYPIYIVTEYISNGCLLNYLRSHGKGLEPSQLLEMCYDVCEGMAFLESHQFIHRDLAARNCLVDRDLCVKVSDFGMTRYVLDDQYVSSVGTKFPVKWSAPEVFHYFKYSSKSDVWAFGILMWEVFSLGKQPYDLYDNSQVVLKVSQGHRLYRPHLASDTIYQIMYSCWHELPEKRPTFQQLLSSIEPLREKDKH
The note with it: at 0.1 µM.

Experiment [15] addresses T1, Cytoplasmic tyrosine-protein kinase BMX (Homo sapiens). The note with it: at 1 µM.
Experiment [16] deals with Protein-tyrosine kinase 6 (Homo sapiens) (UniProt Q13882). The note with it: at 0.1 µM.
The target is the same in experiment [17]. The following applies: at 1 µM.
In experiment [18] the target is Tyrosine-protein kinase BTK (Homo sapiens) (UniProt Q06187). The following applies: at 0.1 µM.
Experiment [19] has the same target. The following applies: at 1 µM.
Experiment [20] deals with Tyrosine-protein kinase CSK (Homo sapiens) (UniProt P41240). The following applies: at 0.1 µM.

Usually inhibition stands for the drop in the measured response relative to a control, in per cent.

Chain of Tyrosine-protein kinase ABL2 (Homo sapiens) (P42684 whole entry): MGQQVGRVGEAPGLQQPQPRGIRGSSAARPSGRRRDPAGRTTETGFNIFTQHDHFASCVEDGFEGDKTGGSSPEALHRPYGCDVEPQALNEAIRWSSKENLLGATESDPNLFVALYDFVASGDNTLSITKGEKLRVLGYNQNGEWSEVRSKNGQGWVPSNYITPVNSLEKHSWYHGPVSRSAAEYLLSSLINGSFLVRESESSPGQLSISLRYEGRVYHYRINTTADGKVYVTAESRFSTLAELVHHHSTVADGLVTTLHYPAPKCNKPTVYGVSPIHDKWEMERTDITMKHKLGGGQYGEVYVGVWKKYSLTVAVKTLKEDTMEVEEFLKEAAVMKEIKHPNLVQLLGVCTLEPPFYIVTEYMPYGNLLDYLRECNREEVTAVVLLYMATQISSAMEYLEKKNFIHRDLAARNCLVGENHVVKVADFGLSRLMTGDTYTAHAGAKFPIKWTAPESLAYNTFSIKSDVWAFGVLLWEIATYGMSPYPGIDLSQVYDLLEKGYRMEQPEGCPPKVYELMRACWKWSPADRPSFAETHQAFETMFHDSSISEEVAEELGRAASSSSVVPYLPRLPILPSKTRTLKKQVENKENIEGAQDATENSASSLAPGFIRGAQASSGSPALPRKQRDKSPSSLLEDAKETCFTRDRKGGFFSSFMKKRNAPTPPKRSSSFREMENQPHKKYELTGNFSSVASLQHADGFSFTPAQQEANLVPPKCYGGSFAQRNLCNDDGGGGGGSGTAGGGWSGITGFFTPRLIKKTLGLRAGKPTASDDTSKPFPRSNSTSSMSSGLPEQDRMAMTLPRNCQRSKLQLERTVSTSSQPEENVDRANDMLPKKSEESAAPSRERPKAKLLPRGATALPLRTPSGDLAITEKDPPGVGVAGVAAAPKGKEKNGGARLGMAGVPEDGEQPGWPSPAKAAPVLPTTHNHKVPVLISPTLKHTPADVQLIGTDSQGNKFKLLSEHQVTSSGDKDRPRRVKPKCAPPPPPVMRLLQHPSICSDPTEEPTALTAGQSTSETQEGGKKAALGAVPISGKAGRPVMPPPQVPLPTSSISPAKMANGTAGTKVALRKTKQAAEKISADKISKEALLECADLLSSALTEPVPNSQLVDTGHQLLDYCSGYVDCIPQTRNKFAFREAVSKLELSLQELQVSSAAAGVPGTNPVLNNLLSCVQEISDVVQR
Chain of Tyrosine-protein kinase Blk (Homo sapiens) (P51451 2-505 limits assumed): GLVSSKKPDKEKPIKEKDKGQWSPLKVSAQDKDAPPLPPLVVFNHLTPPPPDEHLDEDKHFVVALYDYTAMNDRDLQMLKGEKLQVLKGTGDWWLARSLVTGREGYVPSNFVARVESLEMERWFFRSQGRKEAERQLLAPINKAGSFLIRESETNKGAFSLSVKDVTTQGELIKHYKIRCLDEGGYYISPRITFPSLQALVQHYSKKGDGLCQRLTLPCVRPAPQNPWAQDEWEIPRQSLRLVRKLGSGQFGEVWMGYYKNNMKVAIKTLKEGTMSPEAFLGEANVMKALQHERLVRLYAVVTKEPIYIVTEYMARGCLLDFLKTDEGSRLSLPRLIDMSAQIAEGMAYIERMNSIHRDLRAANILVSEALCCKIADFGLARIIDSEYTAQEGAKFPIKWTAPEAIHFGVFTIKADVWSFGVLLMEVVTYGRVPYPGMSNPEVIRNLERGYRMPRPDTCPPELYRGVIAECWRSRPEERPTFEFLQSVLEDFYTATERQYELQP
Chain of Protein-tyrosine kinase 6 (Homo sapiens) (Q13882 whole entry, looked up): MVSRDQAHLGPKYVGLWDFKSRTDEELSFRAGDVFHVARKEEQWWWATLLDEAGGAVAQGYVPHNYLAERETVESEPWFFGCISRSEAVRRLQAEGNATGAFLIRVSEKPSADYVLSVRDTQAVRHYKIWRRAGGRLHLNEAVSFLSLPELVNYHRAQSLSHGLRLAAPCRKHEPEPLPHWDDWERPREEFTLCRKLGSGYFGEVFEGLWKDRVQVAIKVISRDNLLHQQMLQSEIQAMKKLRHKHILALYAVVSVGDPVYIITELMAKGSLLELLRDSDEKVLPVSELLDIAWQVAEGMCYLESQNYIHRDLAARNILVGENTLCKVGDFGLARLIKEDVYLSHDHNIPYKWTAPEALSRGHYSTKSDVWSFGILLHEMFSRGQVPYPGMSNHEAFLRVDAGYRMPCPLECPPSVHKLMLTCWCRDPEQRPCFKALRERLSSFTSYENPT
Chain of ALK tyrosine kinase receptor (Homo sapiens) (Q9UM73 19-1620 limits assumed): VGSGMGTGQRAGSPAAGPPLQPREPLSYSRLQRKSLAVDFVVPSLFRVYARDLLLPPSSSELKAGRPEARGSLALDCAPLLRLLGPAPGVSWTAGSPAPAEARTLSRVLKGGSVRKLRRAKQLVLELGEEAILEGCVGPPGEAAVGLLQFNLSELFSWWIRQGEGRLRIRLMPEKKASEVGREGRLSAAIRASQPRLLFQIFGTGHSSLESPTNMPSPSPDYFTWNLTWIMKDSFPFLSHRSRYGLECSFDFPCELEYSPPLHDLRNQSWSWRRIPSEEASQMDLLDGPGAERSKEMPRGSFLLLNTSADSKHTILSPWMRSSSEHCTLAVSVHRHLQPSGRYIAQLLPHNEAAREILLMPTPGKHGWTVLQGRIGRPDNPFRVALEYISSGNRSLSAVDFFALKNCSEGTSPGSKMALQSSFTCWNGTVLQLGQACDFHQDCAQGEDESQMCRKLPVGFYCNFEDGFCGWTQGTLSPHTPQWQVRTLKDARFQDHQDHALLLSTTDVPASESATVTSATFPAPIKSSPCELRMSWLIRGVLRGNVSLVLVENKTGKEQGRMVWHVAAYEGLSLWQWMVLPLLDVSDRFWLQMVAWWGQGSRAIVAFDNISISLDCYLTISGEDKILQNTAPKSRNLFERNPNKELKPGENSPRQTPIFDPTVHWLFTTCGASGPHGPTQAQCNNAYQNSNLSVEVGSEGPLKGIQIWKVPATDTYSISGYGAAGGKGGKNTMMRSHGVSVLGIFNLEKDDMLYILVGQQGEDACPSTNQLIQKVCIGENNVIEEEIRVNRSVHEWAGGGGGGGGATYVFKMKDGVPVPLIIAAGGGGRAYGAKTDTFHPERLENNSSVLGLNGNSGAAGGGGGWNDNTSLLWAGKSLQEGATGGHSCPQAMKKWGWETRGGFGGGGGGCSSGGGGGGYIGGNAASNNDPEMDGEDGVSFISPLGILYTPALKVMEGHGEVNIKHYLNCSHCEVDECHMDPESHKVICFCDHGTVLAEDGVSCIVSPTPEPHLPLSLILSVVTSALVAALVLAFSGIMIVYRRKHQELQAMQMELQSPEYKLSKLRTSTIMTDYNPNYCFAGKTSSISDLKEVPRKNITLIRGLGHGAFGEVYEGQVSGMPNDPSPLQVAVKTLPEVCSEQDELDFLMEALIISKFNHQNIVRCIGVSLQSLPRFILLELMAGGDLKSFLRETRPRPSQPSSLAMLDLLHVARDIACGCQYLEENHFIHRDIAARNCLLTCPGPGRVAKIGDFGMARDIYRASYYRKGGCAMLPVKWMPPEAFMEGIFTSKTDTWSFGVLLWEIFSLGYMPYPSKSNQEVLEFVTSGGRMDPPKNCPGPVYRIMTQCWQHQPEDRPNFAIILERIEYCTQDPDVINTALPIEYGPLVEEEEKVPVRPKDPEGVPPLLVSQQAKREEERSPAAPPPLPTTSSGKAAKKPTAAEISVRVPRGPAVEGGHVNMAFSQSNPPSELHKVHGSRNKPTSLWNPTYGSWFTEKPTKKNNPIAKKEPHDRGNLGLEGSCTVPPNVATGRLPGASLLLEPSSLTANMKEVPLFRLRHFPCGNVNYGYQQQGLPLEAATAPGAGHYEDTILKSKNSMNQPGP
Chain of Tyrosine-protein kinase receptor UFO (Homo sapiens) (P30530 whole entry): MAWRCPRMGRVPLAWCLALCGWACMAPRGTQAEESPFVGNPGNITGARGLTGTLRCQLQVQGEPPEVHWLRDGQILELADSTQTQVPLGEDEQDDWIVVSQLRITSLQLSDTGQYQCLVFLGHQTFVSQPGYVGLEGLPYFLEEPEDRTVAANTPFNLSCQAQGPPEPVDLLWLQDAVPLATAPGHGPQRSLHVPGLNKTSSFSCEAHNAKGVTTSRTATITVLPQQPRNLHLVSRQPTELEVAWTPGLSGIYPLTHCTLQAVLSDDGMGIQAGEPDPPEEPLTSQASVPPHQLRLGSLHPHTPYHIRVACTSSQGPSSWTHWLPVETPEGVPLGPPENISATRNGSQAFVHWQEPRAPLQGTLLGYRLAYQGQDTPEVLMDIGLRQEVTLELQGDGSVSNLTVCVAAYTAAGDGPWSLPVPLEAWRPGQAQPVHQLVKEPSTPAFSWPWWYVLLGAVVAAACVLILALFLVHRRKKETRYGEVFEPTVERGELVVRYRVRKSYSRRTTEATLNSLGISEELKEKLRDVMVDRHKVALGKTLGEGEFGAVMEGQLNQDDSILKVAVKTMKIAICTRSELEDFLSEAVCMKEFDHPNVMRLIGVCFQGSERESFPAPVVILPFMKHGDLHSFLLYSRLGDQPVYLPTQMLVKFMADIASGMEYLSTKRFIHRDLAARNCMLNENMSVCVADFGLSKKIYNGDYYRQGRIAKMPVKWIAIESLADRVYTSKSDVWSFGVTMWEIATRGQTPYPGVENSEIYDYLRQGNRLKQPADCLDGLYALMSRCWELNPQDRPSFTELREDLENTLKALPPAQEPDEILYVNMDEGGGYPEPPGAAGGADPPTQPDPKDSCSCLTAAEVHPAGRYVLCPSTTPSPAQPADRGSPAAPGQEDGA
Chain of Tyrosine-protein kinase CSK (Homo sapiens) (P41240 2-450 limits assumed): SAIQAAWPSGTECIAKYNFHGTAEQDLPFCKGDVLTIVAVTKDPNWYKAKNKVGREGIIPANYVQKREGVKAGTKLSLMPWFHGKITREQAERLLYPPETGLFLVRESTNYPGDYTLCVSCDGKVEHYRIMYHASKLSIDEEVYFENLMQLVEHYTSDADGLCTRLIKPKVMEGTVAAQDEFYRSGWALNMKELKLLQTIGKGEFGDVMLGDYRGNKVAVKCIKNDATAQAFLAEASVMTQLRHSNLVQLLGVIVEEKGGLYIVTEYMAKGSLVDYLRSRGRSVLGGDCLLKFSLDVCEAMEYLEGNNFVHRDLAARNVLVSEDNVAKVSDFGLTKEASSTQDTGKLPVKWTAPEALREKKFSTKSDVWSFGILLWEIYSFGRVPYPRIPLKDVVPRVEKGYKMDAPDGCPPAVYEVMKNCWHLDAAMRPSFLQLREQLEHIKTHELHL

Turning to `COc1cccc(-n2cnc3c(N/N=C/c4ccncc4)ncnc32)c1`, the inhibition was 28.5% in experiment [1]; 44.6% in [2]; 85.3% in experiment [3]; 29% in experiment [4]; 72.2% in experiment [5]; -1.9% in experiment [6]. The inhibition in experiment [7] was -4.64%; in experiment [8], 12.7%; in experiment [9] it was 59.5%; in experiment [10], 3.99%; in experiment [11], -2.08%; in experiment [12], -0.3%. The inhibition in [13] is 15.8%; in experiment [14], -0.75%; in [15], 16.1%; in experiment [16], 0.43%; in [17], 15.2%; in experiment [18], -2.61%. Also, the values for the inhibition in experiment [19] and in [20] were -2.79% and 1.91%, respectively.
Consider `Fc1ccc(-c2c(-c3ccncc3)nc3n2CCS3)cc1`, for which the inhibition is 3.81% in experiment [1]; 2.69% in experiment [2]; 5.48% in [3]; -1.32% in experiment [4]; 2.3% in [5]; -2.59% in [6]. Also, the inhibition is -1.88% in [7]; -2.22% in experiment [8]; 2.07% in experiment [9]; -4.74% in experiment [10]; -2.08% in [11]; -2.78% in experiment [12]. Moreover, the inhibition is -0.74% in experiment [13]; 1.44% in experiment [14]; 0.74% in [15]; 4.76% in experiment [16]; 4.76% in [17]; -5.15% in experiment [18]. For the same compound, the inhibition in [19] is -4.99%; in experiment [20] it was 3.65%.
As for `Cc1nnc(-c2ccc(C)c(-c3ccc(C(=O)NCc4ccc(Cl)cc4)cc3)c2)o1`, the inhibition in [1] is 3.98%; in experiment [2], 3.1%; in experiment [3], 5.29%; in experiment [4] it was -2.31%; in experiment [5] it was 1.59%; in experiment [6], -1.04%. Besides, the inhibition in experiment [7] is 0.41%; in experiment [8], -0.31%; in experiment [9], 2.57%; in [10], -5.93%; in experiment [11], -7.1%; in experiment [12], -0.28%. Besides, the inhibition in experiment [13] is 0.7%; in [14], 2.05%; in [15] it was 1.64%; in experiment [16], 2.2%; in [17], 6.8%; in [18] it was -1.06%. In addition, the inhibition in [19] is -4.02%; in [20] it was 3.38%.
Consider `NC(=O)c1ccc(Oc2nccc(-c3c(-c4ccc(F)cc4)ncn3C3CCNCC3)n2)cc1`, for which the inhibition in experiment [1] was 2.27%; in experiment [2], 3.97%; in experiment [3], 3.32%; in [4] it was 4.17%; in experiment [5], 2.89%; in experiment [6] it was 4.85%. In addition, the inhibition in experiment [7] was 4.45%; in experiment [8], 2.35%; in experiment [9] it was 3.64%; in [10], -7.67%; in experiment [11] it was -8.36%; in experiment [12] it was 3.48%. In addition, the inhibition in experiment [13] is 3.04%; in [14], 5.3%; in experiment [15], 7.95%; in [16], 3.36%; in experiment [17], 6.07%; in experiment [18], -0.49%. In addition, the inhibition in experiment [19] was 0.73%; in [20] it was 3.03%.
Take `COc1ccc2cc(-c3c(-c4ccncc4)nc(-c4ccc([S+](C)[O-])cc4C)n3C)ccc2c1` (stereo not given): the inhibition in [1] is 54.5%; in experiment [2] it was 1.98%; in experiment [3], 16%; in [4], 2.56%; in experiment [5], 15.7%; in experiment [6], -0.66%. Further, the inhibition in experiment [7] is 2.15%; in [8] it was 5.58%; in [9], 12.1%; in [10] it was 1.01%; in [11], 1.82%; in [12] it was -0.17%. Besides, the inhibition in experiment [13] was 4.39%; in [14], 0.28%; in experiment [15], 0.8%; in [16], 24.7%; in experiment [17], 81.2%; in experiment [18], -0.17%. The inhibition in experiment [19] was 0.66%; in [20], -0.71%.
Regarding `CCC(=O)Nc1ccc(C)c(-c2ccc(C(=O)NCC3CC3)cc2)c1`, the inhibition in experiment [1] was determined as 3.61%; in [2] it was 2.81%; in experiment [3], 3.14%; in [4], 2.28%; in [5] it was 2.9%; in experiment [6] it was 1.63%. The inhibition in [7] is 2.14%; in experiment [8], 0.38%; in [9], 3.75%; in experiment [10], -4.46%; in experiment [11], -3.83%; in [12] it was 1.71%. The inhibition in experiment [13] was 3.32%; in [14] it was 1.57%; in experiment [15], 3.88%; in [16], 4.7%; in experiment [17] it was 5.22%; in experiment [18] it was -0.35%. In addition, the inhibition in [19] was determined as 0.22%; in experiment [20], 2.98%.
In the case of `C#Cc1cccc(Nc2ncnc3ccc(OCCCCNCCS(C)(=O)=O)cc23)c1`, the inhibition was 19.4% in [1]; 8.28% in [2]; 24.9% in [3]; 8.05% in [4]; 26.8% in experiment [5]; 3.38% in experiment [6]. For the same compound, the inhibition in experiment [7] is 31.9%; in [8], 5.87%; in experiment [9] it was 14.8%; in experiment [10] it was -8.14%; in experiment [11] it was -7.98%; in experiment [12], 2.28%. The inhibition is 3.96% in [13]; 3.24% in experiment [14]; 5.57% in [15]; 6.2% in experiment [16]; 10.2% in experiment [17]; -3.76% in experiment [18]. For the same compound, the inhibition in experiment [19] came out at 1.2%; in [20], 3.24%.

The values are drawn from ChEMBL document CHEMBL1961873, “Compounds: GSK PKIS; Assays: Nanosyn kinase panel” (2012).
